The results in this text go back to PubChem BioAssay (NCATS).

Values joined by “and” are separate entries in the source; they are usually repeats but may differ in a detail not shown here. Equal entries are not always repeated. Records with an inconclusive call do not appear. Active and inactive are the calls of the source. Unless noted, calls come from the whole dose curve; as a rule, active = well fitted curve in the direction sought with a large enough effect; inconclusive = small, poorly fitted or top-dose-only effect, or another doubt; inactive = no such curve, though single readings can be large; an effect the other way counts as inactive or inconclusive.

A short description of assay [1]: qHTS assay for small molecule antagonists of peroxisome proliferator-activated receptor delta signaling (AID 588535; active = well fitted inhibition curve with a large enough effect in the signal ratio, with a control signal flat, not every such curve was filed as active; the % refers to the signal ratio;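 for max response: cells co-treated with a PPAR-delta agonist as stimulator during compound exposure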). Conditions: HEK293T PPARd-UAS-bla, beta-lactamase FRET ratio, 18 h; 460 nm channel. Put shortly: (§1)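 Beta-lactamase reporter read-out (405 nm excitation, 460/530 nm emission) after CCF4 loading for 2 hrs at RT. HEK293T PPAR-delta-UAS-bla cells, 2% charcoal/dextran FBS, compounds for 18 hrs at 37 C. Hill fit gave IC50 and efficacy.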
On the technique in general: Quantitative high-throughput screening tests each substance at several concentrations.

The target of assay [2] is Peroxisome proliferator-activated receptor delta (Homo sapiens) (UniProt Q03181). The description is as above. The gist of the method:
as §1

The target of assay [3] is Vitamin D3 receptor (Homo sapiens) (UniProt P11473). Put plainly: qHTS assay for small molecule antagonists of vitamin D receptor signaling (AID 588541; calls by dose curve;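 note: receptor activated by calcitriol during compound treatment; series mostly up to about 77 µM; % is set by controls: 0 for no effect and ±100 for the full control effect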). Put shortly: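 VDR-UAS-bla HEK293T cells in 2% charcoal-stripped FBS were stimulated with 1-alpha,25-dihydroxyvitamin D3 (3 nM final) plus compound for 16 h at 37 C. The beta-lactamase CCF4 readout was normalized to 50 nM agonist and DMSO, and Hill fits gave IC50.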
Chain of Vitamin D3 receptor (Homo sapiens) (P11473 whole entry, looked up): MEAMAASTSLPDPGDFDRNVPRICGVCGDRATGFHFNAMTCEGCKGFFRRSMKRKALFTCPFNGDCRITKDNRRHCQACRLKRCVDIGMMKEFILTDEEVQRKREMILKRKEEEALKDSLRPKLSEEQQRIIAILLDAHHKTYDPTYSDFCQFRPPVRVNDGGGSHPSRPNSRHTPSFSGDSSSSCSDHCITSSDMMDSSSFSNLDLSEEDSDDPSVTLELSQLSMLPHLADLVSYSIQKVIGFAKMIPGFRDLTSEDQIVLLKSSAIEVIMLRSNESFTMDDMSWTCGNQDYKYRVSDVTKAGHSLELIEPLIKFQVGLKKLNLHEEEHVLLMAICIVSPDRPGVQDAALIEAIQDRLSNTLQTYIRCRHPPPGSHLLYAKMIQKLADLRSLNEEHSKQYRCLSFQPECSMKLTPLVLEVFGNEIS

The target is the same in assay [4]. Put plainly: qHTS assay for small molecule agonists of vitamin D receptor signaling (AID 588543; calls by dose curve;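 note: 0% = DMSO basal and 100% = reference agonist control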). The gist of the method: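 β-lactamase reporter, VDR-UAS-bla HEK293T, agonist mode. Cells plated 5 h at 37 °C, compound titration 16 h at 37 °C, CCF4 dye 2 h RT, ratio 460/530 nm. Hill fit → EC50, efficacy vs 50 nM 1α,25-(OH)2D3.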
Assay [5] in a line: qHTS assay for small molecule agonists of retinoid X receptor alpha signaling (AID 588544; calls by dose curve). Conditions: HEK293T RXRa-UAS-bla, beta-lactamase reporter, 18 h; 530 nm emission.
Assay [6] addresses Retinoic acid receptor RXR-alpha (Homo sapiens) (UniProt P19793). The assay is described as above.
The target of assay [7] is Thyroid hormone receptor beta (Homo sapiens) (UniProt P10828). Put plainly: qHTS assay for small molecule agonists of thyroid hormone receptor beta signaling (AID 588545; calls by dose curve). The gist of the method:
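HEK 293 TR-UAS-bla; agonist mode; 18 hrs, 37 C; CCF4, ex 405/em 460 and 530 nm; norm. T3 10 nM = 100%, DMSO = 0%; Hill fit → EC50, efficacy.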

Assay [8] can be described thus: qHTS assay for small molecule antagonists of retinoid X receptor alpha signaling (AID 588546; active = well fitted inhibition curve with a large enough effect in the signal ratio, with a control signal flat, not every such curve was filed as active; the % refers to the signal ratio;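 note: cells stimulated with 9-cis-retinoic acid as agonist; % is set by controls: 0 for no effect and ±100 for the full control effect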). The conditions noted are these: HEK293T RXRa-UAS-bla, beta-lactamase ratio, antagonist mode; measured here: W530 green channel, cytotoxicity proxy. The gist of the method:
(§2)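 Beta-lactamase reporter inhibition, read as CCF4 fluorescence ratio (ex 405, em 460/530 nm) after 2 h at RT. HEK293T UAS-bla cells, 2500/well, were stimulated with 9-cis-RA at 500 or 100 nM final alongside test compound for 18 h at 37 C.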

Assay [9] has as its target Retinoic acid receptor RXR-alpha (Homo sapiens) (UniProt P19793). Described as above. Conditions: HEK293T RXRa-UAS-bla, beta-lactamase ratio, antagonist mode. The gist of the method: as §2
Assay [10] concerns the target Thyroid hormone receptor beta (Homo sapiens) (UniProt P10828). Kind of assay: qHTS assay for small molecule antagonists of thyroid hormone receptor beta signaling (AID 588547; active = well fitted inhibition curve with a large enough effect in the signal ratio, with a control signal flat, not every such curve was filed as active; the % refers to the signal ratio;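 note: cells stimulated with 0.4 nM T3 agonist during compound exposure; series mostly up to about 77 µM; % is set by controls: 0 for no effect and ±100 for the full control effect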). Conditions: TR-UAS-bla HEK293, beta-lactamase ratio, antagonist mode, 18 h. The gist of the method:
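TR-UAS-bla GripTite HEK293 cells in 2% charcoal/dextran FBS medium; compounds 0.59 nM to 92 uM with T3 at 0.4nM final, 18 h at 37 C. Beta-lactamase read by CCF4 fluorescence (460/530 nm); Hill fits gave IC50 and efficacy.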

Assay [11] deals with Voltage-gated inwardly rectifying potassium channel KCNH2 (Homo sapiens) (UniProt Q12809). Kind of assay: qHTS Assay for Small Molecule Inhibitors of the Human hERG Channel Activity (AID 588834).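 Note: lower thallium flux fluorescence means stronger hERG block; nearly all actives have a fitted effect of over 50% in size.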 Note: potency is the fitted concentration of half-maximal effect. Put shortly: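 Thallium-flux (FluxOR) read-out on FDSS: fluorescence read 10 s before and 2 min after stimulation buffer. hERG-BacMam-transduced U2OS cells, compound exposure about 10 min. AC50 by standard Hill equation.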
Chain of Voltage-gated inwardly rectifying potassium channel KCNH2 (Homo sapiens) (Q12809 whole entry, looked up): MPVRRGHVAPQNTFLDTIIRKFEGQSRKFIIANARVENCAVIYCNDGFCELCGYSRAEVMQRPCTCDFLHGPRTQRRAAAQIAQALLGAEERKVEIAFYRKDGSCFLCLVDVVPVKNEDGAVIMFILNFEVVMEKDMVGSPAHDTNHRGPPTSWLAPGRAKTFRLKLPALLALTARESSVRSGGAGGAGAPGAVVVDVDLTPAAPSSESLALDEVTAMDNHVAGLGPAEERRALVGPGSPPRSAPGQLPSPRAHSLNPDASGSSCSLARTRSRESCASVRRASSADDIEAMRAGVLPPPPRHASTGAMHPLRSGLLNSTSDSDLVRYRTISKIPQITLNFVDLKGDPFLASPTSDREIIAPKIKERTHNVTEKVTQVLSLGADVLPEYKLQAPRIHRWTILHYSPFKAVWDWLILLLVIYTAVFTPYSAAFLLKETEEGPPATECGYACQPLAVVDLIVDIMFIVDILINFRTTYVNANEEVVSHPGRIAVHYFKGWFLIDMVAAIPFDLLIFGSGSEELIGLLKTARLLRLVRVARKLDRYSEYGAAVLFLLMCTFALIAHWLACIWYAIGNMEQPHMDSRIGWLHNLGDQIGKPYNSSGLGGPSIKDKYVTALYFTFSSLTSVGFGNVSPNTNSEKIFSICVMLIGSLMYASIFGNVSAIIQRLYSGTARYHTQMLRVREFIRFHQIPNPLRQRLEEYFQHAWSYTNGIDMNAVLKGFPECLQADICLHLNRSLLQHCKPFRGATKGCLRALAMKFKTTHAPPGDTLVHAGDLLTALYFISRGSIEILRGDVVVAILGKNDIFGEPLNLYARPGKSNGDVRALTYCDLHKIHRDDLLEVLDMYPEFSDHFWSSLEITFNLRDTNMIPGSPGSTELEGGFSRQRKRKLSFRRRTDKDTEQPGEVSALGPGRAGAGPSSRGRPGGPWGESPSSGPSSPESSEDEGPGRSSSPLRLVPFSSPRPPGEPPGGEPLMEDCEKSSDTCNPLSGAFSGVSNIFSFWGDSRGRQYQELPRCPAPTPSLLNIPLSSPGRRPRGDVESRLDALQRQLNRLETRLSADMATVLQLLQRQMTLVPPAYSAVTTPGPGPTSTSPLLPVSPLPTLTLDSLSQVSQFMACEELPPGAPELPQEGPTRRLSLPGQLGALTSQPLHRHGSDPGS

In assay [12] the target is Luciferin 4-monooxygenase (Photinus pyralis) (UniProt P08659). Kind of assay: Biochemical firefly luciferase enzyme assay for NPC (AID 624030). Note: nearly all actives have a fitted effect of over 70% in size. Note: potency is the fitted concentration of half-maximal effect. Put shortly:
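Purified P. pyralis luciferase at 10 nM in 50 mM Tris Acetate (final), luminescence read within 5 minutes of enzyme addition to compounds. Activity normalised to PTC124 versus DMSO; concentration-response curves classed by r2, magnitude and activity.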

Assay [13] in a line: S16 Schwann cell viability assay (CellTiter-Glo assay) (AID 624031).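 Note: series mostly up to about 58 µM; plate controls were DMSO-treated cells for no effect and cell-free wells for full effect; nearly all actives have a fitted effect of over 70% in size.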 Put shortly:
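Untransfected S16 rat Schwann cells; compound 24 h, 37 °C/5% CO2; CellTiter-Glo ATP luminescence. % activity vs no-cell wells and DMSO controls (0%); concentration-effect curves classed by r2, response magnitude, activity.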
On the technique in general: ATP-based viability assays read luminescence as a measure of living cells.

Assay [14] in a line: S16 Schwann cell PMP22 intronic element firefly luciferase assay (AID 624032).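 Note: series mostly up to about 58 µM; plate controls were DMSO for no effect and PTC124 positive control mean for full effect; nearly all actives have a fitted effect of over 30% in size.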 Put shortly:
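Rat S16 Schwann cells stably carrying firefly luciferase driven by a PMP22 intronic element, in 10% FBS, treated 24 h at 37 C. ONE-Glo luminescence normalized to PTC124 control and DMSO (0%); curves classed by r2, magnitude and activity.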

Assay [15] addresses Peroxisome proliferator-activated receptor gamma (Homo sapiens) (UniProt P37231). Put plainly: qHTS assay for small molecule agonists of peroxisome proliferator-activated receptor gamma signaling (AID 588536; active = well fitted curve in the direction sought with a large enough effect in the signal ratio, with a control signal flat, not every such curve was filed as active; the % refers to the signal ratio;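 note: 0% = DMSO basal wells and 100% = rosiglitazone at 2 µM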). Put shortly:
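Cells were plated and held 6–6.5 h at 37 C, then compounds were added as a titration series. After a further 16 h, CCF4 dye was loaded for 2 h at room temperature and emission at 460/530 nm recorded.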

Chain of Peroxisome proliferator-activated receptor gamma (Homo sapiens) (P37231 whole entry, looked up): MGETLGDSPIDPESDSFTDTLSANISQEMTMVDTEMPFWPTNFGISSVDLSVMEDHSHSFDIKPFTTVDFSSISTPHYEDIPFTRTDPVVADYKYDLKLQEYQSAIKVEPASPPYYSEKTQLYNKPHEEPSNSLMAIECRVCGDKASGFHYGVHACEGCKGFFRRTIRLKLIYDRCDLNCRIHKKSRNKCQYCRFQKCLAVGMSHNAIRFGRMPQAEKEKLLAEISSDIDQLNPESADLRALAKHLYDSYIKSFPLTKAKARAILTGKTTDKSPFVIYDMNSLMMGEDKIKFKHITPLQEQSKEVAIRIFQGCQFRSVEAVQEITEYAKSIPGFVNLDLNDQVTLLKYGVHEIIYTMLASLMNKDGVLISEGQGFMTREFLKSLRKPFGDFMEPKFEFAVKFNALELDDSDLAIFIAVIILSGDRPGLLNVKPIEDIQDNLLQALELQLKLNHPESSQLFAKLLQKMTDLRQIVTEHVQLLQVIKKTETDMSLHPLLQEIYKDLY
Chain of Thyroid hormone receptor beta (Homo sapiens) (P10828 whole entry, looked up): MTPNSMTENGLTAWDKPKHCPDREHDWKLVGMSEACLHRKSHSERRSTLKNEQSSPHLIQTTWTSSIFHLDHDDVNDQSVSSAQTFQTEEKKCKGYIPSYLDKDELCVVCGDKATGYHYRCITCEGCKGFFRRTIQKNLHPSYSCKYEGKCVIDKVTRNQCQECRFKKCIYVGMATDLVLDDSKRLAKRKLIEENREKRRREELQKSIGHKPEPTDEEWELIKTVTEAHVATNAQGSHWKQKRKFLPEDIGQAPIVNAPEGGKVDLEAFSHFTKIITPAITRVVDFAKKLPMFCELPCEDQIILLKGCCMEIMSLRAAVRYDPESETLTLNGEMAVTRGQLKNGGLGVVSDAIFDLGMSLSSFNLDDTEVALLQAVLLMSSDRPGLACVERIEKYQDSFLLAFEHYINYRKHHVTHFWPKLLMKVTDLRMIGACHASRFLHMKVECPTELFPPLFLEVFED
Chain of Peroxisome proliferator-activated receptor delta (Homo sapiens) (Q03181 whole entry, looked up): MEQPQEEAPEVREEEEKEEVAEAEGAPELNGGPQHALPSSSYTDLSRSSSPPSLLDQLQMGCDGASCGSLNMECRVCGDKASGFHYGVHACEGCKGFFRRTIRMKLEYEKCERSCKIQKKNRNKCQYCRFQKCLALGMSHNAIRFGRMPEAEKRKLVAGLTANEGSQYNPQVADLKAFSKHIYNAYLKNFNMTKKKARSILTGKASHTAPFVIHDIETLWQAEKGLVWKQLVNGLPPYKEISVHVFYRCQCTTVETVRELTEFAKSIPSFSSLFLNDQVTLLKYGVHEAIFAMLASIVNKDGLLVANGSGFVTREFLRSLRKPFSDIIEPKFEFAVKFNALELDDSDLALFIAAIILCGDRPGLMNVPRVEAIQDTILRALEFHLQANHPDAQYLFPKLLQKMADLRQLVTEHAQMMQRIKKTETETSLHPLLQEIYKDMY
Chain of Luciferin 4-monooxygenase (Photinus pyralis) (P08659 whole entry, looked up): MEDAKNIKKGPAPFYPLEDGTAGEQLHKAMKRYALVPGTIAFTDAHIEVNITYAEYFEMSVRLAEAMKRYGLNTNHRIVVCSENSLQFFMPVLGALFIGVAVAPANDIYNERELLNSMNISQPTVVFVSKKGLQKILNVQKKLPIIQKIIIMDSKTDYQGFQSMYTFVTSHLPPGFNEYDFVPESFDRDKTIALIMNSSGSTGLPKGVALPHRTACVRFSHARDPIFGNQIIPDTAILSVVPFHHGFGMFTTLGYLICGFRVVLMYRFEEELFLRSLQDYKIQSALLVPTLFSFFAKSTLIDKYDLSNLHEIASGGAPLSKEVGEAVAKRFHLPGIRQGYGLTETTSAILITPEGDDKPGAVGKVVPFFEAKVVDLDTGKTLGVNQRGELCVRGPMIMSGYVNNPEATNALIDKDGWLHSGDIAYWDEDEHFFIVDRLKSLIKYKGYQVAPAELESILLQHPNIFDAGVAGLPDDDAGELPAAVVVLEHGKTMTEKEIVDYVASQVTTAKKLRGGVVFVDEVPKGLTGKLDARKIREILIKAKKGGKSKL
Chain of Retinoic acid receptor RXR-alpha (Homo sapiens) (P19793 whole entry, looked up): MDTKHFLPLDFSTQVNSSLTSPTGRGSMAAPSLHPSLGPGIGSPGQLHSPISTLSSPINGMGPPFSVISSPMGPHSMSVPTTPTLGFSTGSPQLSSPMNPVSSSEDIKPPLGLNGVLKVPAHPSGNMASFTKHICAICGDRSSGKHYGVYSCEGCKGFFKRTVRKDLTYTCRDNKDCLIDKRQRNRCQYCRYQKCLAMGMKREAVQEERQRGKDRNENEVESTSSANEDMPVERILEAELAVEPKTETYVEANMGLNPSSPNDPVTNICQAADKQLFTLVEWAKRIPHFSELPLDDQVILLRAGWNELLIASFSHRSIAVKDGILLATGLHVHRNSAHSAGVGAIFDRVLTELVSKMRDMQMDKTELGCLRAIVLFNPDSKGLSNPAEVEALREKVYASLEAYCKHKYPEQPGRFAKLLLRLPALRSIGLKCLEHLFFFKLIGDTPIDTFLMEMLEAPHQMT

For `CCCCCCCC/C=C\CCCCCCCCN`, the max response is -29.2% in assay [1], -3% in assay [5], 0.483% in assay [8] and 8.18% (inactive) in assay [9]. For the same compound, the call in assay [2], in assay [4], in [6] and in assay [7] was inactive. Moreover, the Potency entry in assay [3], in [11], in [12], in assay [13] and in [14] was “inactive” in each case. In [10], the activity change % (negative = inhibition) was -4.57% (inactive).
Consider `C[C@@]12C(=O)OC(=O)[C@]1(C)C1CCC2O1`, for which, in assay [11], the Potency result was “inactive”.
Take `C/C=C/c1ccc(O)c(OC)c1`: the max response in assay [1] is 10.7% and 20%; in assay [5] it was -13.6% and -6.37%; in assay [8] it was 1.1% and -9.34%; in [9], 2.19% (inactive) and -7.41% (inactive). In addition, the compound was called inactive in [2], in assay [15] and in assay [6]. Also, the Potency entry in assay [11], in assay [12], in [13] and in assay [14] was “inactive” throughout.
In the case of `CCCCOC(=O)CC(CC(=O)OCCCC)(OC(C)=O)C(=O)OCCCC`, the max response is 0.806% in assay [1], 10.7% in [5], -7.31% in assay [8] and -5.69% (inactive) in assay [9]. For the same compound, the compound was classed as inactive in assay [2], in [15], in [4], in [6] and in assay [7]. Besides, the Potency entry in assay [3] was “inactive”. Further, the activity change % (negative = inhibition) in assay [10] is 12.8% (inactive).
In the case of `O=S(c1cc(Cl)cc(Cl)c1O)c1cc(Cl)cc(Cl)c1O`, the Potency entry in [11], in [13] and in [14] was “inactive” throughout. Further, the Potency in assay [12] was 32.2 µM (active).
`COc1ccc(CCN(C)CCCN2CCc3cc(OC)c(OC)cc3CC2=O)cc1OC`: in assay [11], the Potency was 7.94 µM (active). The Potency entry in [12], in assay [13] and in assay [14] was “inactive” throughout.
As to `CCOC(=O)c1ccc(N)cc1`, the Potency result in assay [11], in assay [12], in [13] and in [14] was “inactive” throughout.
Take `CC(=O)OCC(=O)[C@H]1CC[C@H]2[C@@H]3CCC4=CC(=O)CC[C@]4(C)[C@H]3CC[C@]12C`: the Potency result in assay [11], in [12], in assay [13] and in [14] was “inactive” throughout.
As for `CCN(CC)CCNC(=O)COc1ccc(OC)cc1`, the Potency result in [11], in assay [12], in [13] and in [14] was “inactive” throughout.
On to `CCC(C(=O)OCCOCCN(CC)CC)c1ccccc1` (centres undefined), for which the Potency entry in [11], in assay [12], in assay [13] and in [14] was “inactive” throughout.
`NS(=O)(=O)c1cc(C(=O)O)cc(N2CCCC2)c1Oc1ccccc1`: the Potency entry in [11], in assay [12], in assay [13] and in [14] was “inactive” throughout.
For the compound `Cc1cc(C)cc(OCC2CNC(=O)O2)c1` (centres undefined), the Potency entry in [11], in [12], in assay [13] and in [14] was “inactive” in each case.
Regarding `CC(=O)NCCCCCC(=O)O`, the Potency result in [11], in assay [12], in assay [13] and in assay [14] was “inactive” in each case.
As to `Cc1ncc(CO)c(C=O)c1O`, the Potency result in [11], in assay [12], in assay [13] and in [14] was “inactive” throughout.
As for `Cc1ccc(S(=O)(=O)NC(=O)NC2CCCC2)cc1`, the Potency result in [11], in [12], in assay [13] and in assay [14] was “inactive” in each case.
With `CCc1ccc(C(=O)C(C)CN2CCCCC2)cc1` (centres undefined), the Potency entry in assay [11], in [12], in assay [13] and in [14] was “inactive” each time.
Take `O=C(Nc1cccc(C2=NCCN2)c1)Nc1cccc(C2=NCCN2)c1`: the Potency entry in [11], in assay [12], in [13] and in assay [14] was “inactive” in each case.
